Compound activity: PubChem BioAssay, several laboratories
In the library only some 12% were active in any assay of this set; here they are far more common.
Lmaj promast: reduces viability of Leishmania major promastigotes | hit rate 9% among 200,000 | inhibition, % at 10 µM | resazurin fluorescence viability; in the data active = inhibition above about 50%;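 note: promastigotes grown with compound for 44 hours at 28 °C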
WT yeast gro inh: growth inhibition of WT yeast, mitochondrial fusion screen; mitochondrial fusion phenotypic screen, WT strain; inhibition, % at 10 µM; hit rate 2.1% among 190,000; AID 1362; in the data active = inhibition above about 58%; tested in S. cerevisiae
Insulin prom up: MIN6 insulin promoter up-regulation; MIN6 insulin promoter-GFP reporter, high-content imaging; active compounds read high; hit rate 0.3% among 190,000; AID 1625; z-score at 5 µM;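 active = z-score above 3 at 5 µM with at least 500 cells counted in the well; inconclusive = wells under 500 cells, flagged as cytotoxic or low count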
INS promoter inh: TRM-6 insulin promoter activity inhibition. AID 1273. TRM-6 cells (human fetal islet line), insulin promoter-eGFP reporter, imaging; reporter expression induced with tamoxifen. hit rate 0.9% among 130,000. inhibition, % at 2 µM;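 active = inhibition above the mean plus 3 SD, with well images judged a real hit on visual review, cut at about 60% in these data, passing the limit was not always enough; inconclusive = inhibition over the cutoff but images rejected on review; inactive = inhibition not above the cutoff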
ROMK mod: modulates human ROMK potassium channel activity; P48048; Tet-inducible ROMK, thallium flux fluorescence; actives lie on both sides; B-score at 10 µM; hit rate 2% among 130,000; AID 1918;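 active = signal ratio slope over the read window, or its plate-corrected B-score, at least 3 SD from the plate mean, either direction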;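 note: B-score of the F/F0 ratio slope over 7 to 12 s after thallium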
Target sequence (P48048 whole entry, looked up): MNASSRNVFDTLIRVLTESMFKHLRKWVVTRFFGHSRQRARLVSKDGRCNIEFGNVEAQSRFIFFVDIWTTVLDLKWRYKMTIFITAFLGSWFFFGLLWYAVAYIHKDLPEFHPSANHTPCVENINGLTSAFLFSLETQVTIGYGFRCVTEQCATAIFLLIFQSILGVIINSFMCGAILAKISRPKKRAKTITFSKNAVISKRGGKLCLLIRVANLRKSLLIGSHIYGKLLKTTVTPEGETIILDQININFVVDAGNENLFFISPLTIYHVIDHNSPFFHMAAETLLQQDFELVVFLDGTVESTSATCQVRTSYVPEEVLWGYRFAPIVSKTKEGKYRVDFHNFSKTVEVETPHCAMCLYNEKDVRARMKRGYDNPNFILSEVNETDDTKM
KCC2 mod: modulators of human KCC2 chloride dependent transport. hit rate 2.2% among 190,000. B-score of Tl+ flux slope (higher = more flux/activation; lower = inhibition) at 10 µM. Q9H2X9. KCC2 cells, thallium flux FluoZin-2 fluorescence;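 active = thallium flux slope and its plate-corrected score both differing from the plate sample mean at a set confidence after two filtering rounds, in either direction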;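 note: slope of fluorescence scaled to starting intensity during 10 to 20 s after thallium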
KCC2 sec1: confirmation of human KCC2 transport modulators. normalised thallium flux (F/F0 slope) at 10 µM. shares compounds with KCC2 mod. hit rate 15% among 3,700. AID 1713. HEK293-KCC2, thallium flux, FluoZin2 fluorescence; active compounds read high;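 active = thallium flux slope above the same plate's solvent-only control mean plus 3 SD; inconclusive = the two replicate wells disagree; inactive = no significant difference from solvent-only control wells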
KCC2 bumet counter: thallium flux persisting under bumetanide in KCC2 cells, counter-screen secondary assay; shares compounds with KCC2 mod; HEK293-KCC2 + bumetanide/ouabain, thallium flux FluoZin2; active compounds read high; normalized thallium flux at 10 µM; hit rate 49% among 3,700; AID 1714;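 active = thallium entry rate above the same plate's blocked-transporter control wells by more than 3 SD; inconclusive = the two repeat wells disagree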;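 note: raw slope of fluorescence over initial fluorescence between 10 and 20 s after thallium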
KCC2 sec2: confirmation of human KCC2 transport modulators; shares compounds with KCC2 mod; HEK293-KCC2, thallium flux FluoZin2 fluorescence; actives lie on both sides; F/F0 rise rate, 10–20 s post-thallium; normalized thallium flux at 10 µM; hit rate 23% among 3,700; AID 1715;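 active = thallium flux slope more than 3 SD above or below the plate's solvent-only control mean, mostly below; inconclusive = the two repeat wells disagreed; inactive = no significant shift from solvent-only controls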;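 note: raw slope with 0.1% DMSO as baseline and bumetanide as block control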
HEK293 Tl flux: acts in parental HEK cells, KCC2 counter-screen. shares compounds with KCC2 mod. HEK293 parental cells, thallium flux FluoZin2, ouabain; baseline-ratio fluorescence slope, 10–20 s after thallium. thallium flux rate (normalised fluorescence) at 10 µM. hit rate 46% among 3,700. AID 1716;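 active = thallium flux rate significantly above the same plate's solvent-only control wells, beyond their mean plus 3 SD; inconclusive = the two replicate wells gave conflicting results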
KCC2 retest ouab: confirmation of human KCC2 modulators with ouabain. hit rate 48% among 3,700. raw Tl+ flux slope (below DMSO = inhibition, above = activation) at 10 µM. AID 1717. HEK293-KCC2, thallium flux FluoZin2 fluorescence; bidirectional: low = inhibitor, high = activator. shares compounds with KCC2 mod;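 active = thallium flux slope beyond 3 SD from same-plate DMSO control mean in most replicates, usually higher, sometimes lower; inconclusive = repeat tests gave conflicting results; inactive = no significant difference from controls in most replicates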;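 note: slope of initial-normalized fluorescence between seconds 10 and 20 after thallium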
HEK counter2: acts in parental HEK cells, second KCC2 counter-screen | hit rate 33% among 3,700 | thallium flux slope at 10 µM | HEK293 parental, thallium flux FluoZin-2 fluorescence slope | shares compounds with KCC2 mod;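 active = thallium flux slope above the same plate's solvent-control mean plus 3 SD in both duplicate wells; inconclusive = duplicate wells that disagreed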;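 note: run without ouabain in cells lacking the KCC2 cotransporter; slope of fluorescence scaled to its starting value between 10 and 20 s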
* marks the source's active call; other numbers are inactive results; ? = inconclusive; / = not tested or not shown.

SMILES	Lmaj promast	WT yeast gro inh	Insulin prom up	INS promoter inh	ROMK mod	KCC2 mod	KCC2 sec1	KCC2 bumet counter	KCC2 sec2	HEK293 Tl flux	KCC2 retest ouab	HEK counter2
COc1ccc(CNC(=O)c2ccc(-c3ccccc3)cc2)cc1OC	-4	-10	0.05	-8	0.8	/	/	/	/	/	/	/
CC(=O)c1c(C)nc(-c2ccc(OCC(=O)Nc3ccccc3)cc2)n1O	-1	13	/	21	-0.57	-0.77	/	/	/	/	/	/
Clc1ccc(-n2cccc2)cn1	1	3	0.3	/	0.43	1	/	/	/	/	/	/
CCOC(=O)c1ccc(Oc2nc(NC)nc(OC)n2)cc1	-5	25	-0.05	-52	-0.39	-4.2*	0.0089	0.0071	0.036	0.0045	0.02	0.011
CCc1ccc(-n2c(SCC(=O)c3ccc4c(c3)NC(=O)CO4)nc3ccccc3c2=O)cc1	-3	3	0.28	/	0.23	2.9*	0.0094	0.012*	0.03	0.0086*	?	0.0094
CCOC(=O)c1sc2ncn(C(CC)C(=O)OC)c(=O)c2c1C (stereo not given)	18	-10	0.33	/	-0.25	-0.077	/	/	/	/	/	/
O=C(O)CC/C(=C\c1ccc(N2CCOCC2)c([N+](=O)[O-])c1)c1nc2ccccc2s1	-10	-10	0.11	/	0.062	-8.5*	0.0057	0.0048	0.021*	0.0074	?	0.011
Cc1cc(C(=O)CN2C(=O)NC3(CCCc4ccccc43)C2=O)c(C)n1Cc1cccs1 (stereo not given)	20	13	0.3	/	0.76	/	/	/	/	/	/	/
COc1ccc(-n2c(SCC#N)nc3ccccc3c2=O)cc1	1	-3	-0.33	-33	/	-0.67	/	/	/	/	/	/
O=C(Nc1ccc2ccccc2c1)C(=O)C1C(=O)Nc2ccccc21 (stereo not given)	/	/	0.81	/	/	25*	?	0.022*	?	0.018*	0.021	0.017*
O=C(Cc1ccccc1)Nc1cccc(-c2nnc(-c3ccco3)o2)c1	40	9	/	/	-1.5	-1.9	0.0052	0.0045	0.03	0.0068	?	0.01
COc1ccc(NC(=O)CN2CCN(c3ccccc3F)CC2)cc1	-5	-14	-0.49	21	/	-0.37	/	/	/	/	/	/
Cc1ccc(-n2nnnc2SCC(=O)c2ccc3c(c2)NC(=O)CO3)c(C)c1	2	13	-0.34	4	-0.54	-0.053	/	/	/	/	/	/
FC(F)(F)c1ccc(Cl)c(NC(=S)NC2CC2)c1	-1	-2	0.71	/	-0.21	4.2*	0.012	0.0071	0.037	0.0075	0.024	0.01
CCS(=O)(=O)NCC(c1cccnc1)N1CCN(c2ccccc2)CC1 (stereo not given)	38	-14	-0.58	/	/	-0.17	/	/	/	/	/	/
COc1ccc(/C=C/c2nc3ccccc3n2Cc2ccc(OC)c(OC)c2)cc1	36	57	-0.03	29	/	-0.29	/	/	/	/	/	/
CCCCn1cnc2sc3c(c2c1=N)CCCC3	1	-19	-0.86	-15	/	0.18	/	/	/	/	/	/
Cc1ccc2nc(-c3ccncc3)c(NC3CCCC3)n2c1	31	-3	1	-75	-1.5	-0.42	/	/	/	/	/	/
O=S(=O)(NCc1csc(-c2ccccc2)n1)c1ccc(Cl)s1	-5	22	/	29	/	-5.7*	0.0051	0.014*	0.022*	0.0068	0.016*	?
Cc1ccc(-c2nn3c(C)nnc3s2)cc1NC(=O)c1ccc(-c2cccc(Cl)c2)o1	15	9	0.58	-24	/	/	/	/	/	/	/	/
O=c1c(O)c(-c2ccc3c(c2)OCO3)oc2ccccc12	-8	2	0.03	-50	2.3	/	0.032*	0.17*	0.052*	0.1*	0.1*	0.05*
